# Inconclusive results are not listed. A number with no mark means an inactive call. Calls of active or inactive are those of the source. The call rests on the fitted dose curve; in most records, active means well fitted inhibition curve with a large enough effect; inconclusive means small, poorly fitted or top-dose-only effect; inactive means no such curve, though single readings can be large or run the other way.
# Target: Tumor susceptibility gene 101 protein (Homo sapiens) (UniProt Q99816)
# Assay: qHTS Assay for Iinhibitors of HIV-1 Budding by Blocking the Interaction of PTAP/TSG101: Hit Validation in TR assay
# Details: Tsg101 binding domain + Texas Red-labeled PTAP peptide, fluorescence polarization, 20 min; series mostly up to 57.5 µM; activity change, negative = inhibition: at the top concentration
# Outline: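 Texas Red-PTAP peptide (50 nM) binding to Tsg101 binding domain (10 uM), both final, in pH 7.5 HEPES buffer, read as polarization after 20 min at room temperature; compounds pinned before peptide addition.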
# On the % scale 0 is the no-effect control and ±100 the full control effect; potency means the concentration at half of the fitted maximal effect.
# Chain of Tumor susceptibility gene 101 protein (Homo sapiens) (Q99816 whole entry, looked up): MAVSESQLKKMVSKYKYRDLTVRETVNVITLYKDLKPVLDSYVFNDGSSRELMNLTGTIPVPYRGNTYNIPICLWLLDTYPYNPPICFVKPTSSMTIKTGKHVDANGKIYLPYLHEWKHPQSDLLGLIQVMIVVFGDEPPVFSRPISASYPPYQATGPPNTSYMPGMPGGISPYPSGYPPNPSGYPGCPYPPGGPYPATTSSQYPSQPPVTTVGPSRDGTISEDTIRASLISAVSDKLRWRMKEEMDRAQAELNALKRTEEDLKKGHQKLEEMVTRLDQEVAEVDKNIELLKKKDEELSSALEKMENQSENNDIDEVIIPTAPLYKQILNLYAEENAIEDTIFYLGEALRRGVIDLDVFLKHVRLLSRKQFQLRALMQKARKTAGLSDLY
SMILES,"activity change, negative = inhibition",Potency
COc1ccccc1N1C(=O)C2C(C(=O)c3ccccc3)=NN(c3ccc(C)cc3)C2C1=O (centres undefined),24.6%,
CCOc1ccc(NC(=O)c2ccc3c(c2)CCN3S(C)(=O)=O)cc1,-6.96%,
CCN(CC)c1ccc2cc(S(=O)(=O)c3ccc(C)cc3)c(=O)oc2c1,-30.2%,
Cc1nn(C)c(C)c1N1C(=O)c2cccc3c(N)ccc(c23)C1=O,-1.15%,
O=C(CCl)N1c2ccccc2Oc2ccc3ccccc3c21,-7.01%,
Nc1c(C(=O)Nc2ccc(F)cc2)sc2nc(-c3cccs3)cc(C(F)(F)F)c12,-0.694%,
Nc1c(C(=O)Nc2ccccc2F)sc2nc(Cc3ccccc3)cc(C(F)(F)F)c12,-25.9%,
O=C1C=CC(=O)c2c(O)c(CO)c(CO)c(O)c21,-27.2%,
CN(C)c1ccc(N=Cc2nc(-c3ccccc3)oc2O)cc1,22.6%,
N#CC(C#N)=C1C=C2C=C(N3CCCCC3)CCC2CC1 (centres undefined),8.21%,
COc1ccc(/C=C2/N=C(c3cccs3)OC2=O)cc1OC(C)C,9.72%,
CCN(CC)c1ccc(/C=C/C(=O)c2ccc(Br)cc2)cc1,,16.3 µM (active)
N#Cc1c(C#N)c(O)c2ccccc2c1O,-3.51%,
COc1cccc(/C(O)=C/c2nc3ccc(C(=O)NCCc4ccc(Cl)cc4)cc3[nH]c2=O)c1,1.36%,
CCOC(=O)c1c(C)oc2c1c(CN1CCN(C(=O)OCC)CC1)c(O)c1ccccc12,-3.75%,
O=C(C1=NN(c2ccccc2)C2C(=O)N(c3cccc(Cl)c3)C(=O)C12)c1ccccc1 (centres undefined),,29.1 µM (active)
COc1ccc(C2C(C(=O)c3cccs3)=C(O)C(=O)N2c2nnc(C)s2)cc1OC (centres undefined),-38.4%,
COc1ccc(OC)c(-c2c3cc(O)c(=O)cc-3oc3cc(O)c(O)cc23)c1,,32.6 µM (active)
O=C1N=C(N2C=CC(=C3C=CNC=C3)C=C2)/C(=C/N=NC(=O)c2ccccc2O)S1,8.22%,
Cc1cc2nc3c(=O)n(C4CCCCC4)c(=O)[nH]c3nc2cc1N,15%,

SMILES,"activity change, negative = inhibition",Potency
O=[N+]([O-])c1cc(Cl)cc(/C=N/NC(=S)Nc2ccc(S(=O)(=O)N3CCOCC3)cc2)c1O,-12.7%,
O=C(c1ccccc1)[C@@H]1[C@@H]2C(=O)N(c3ccc(F)cc3)C(=O)[C@@H]2C2CCCN21 (some centres undefined),54.6%,
CSC1=NSC2=NC(=O)/C(=C\c3coc4ccccc4c3=O)C(=N)N12,37.4%,
CCOc1ccc(Cn2c3ccc(OC)cc3c3nc4ccccc4nc32)cc1,22.9%,
CN1CC=C2C(C#N)=C(N)C(C#N)(C#N)C(Cc3ccccc3)C2C1 (centres undefined),-0.472%,
COc1ccc(CNC(=O)C(C#N)c2nc3ccccc3nc2N2CCCC2)cc1 (centres undefined),-4.78%,
Cc1cccc(-n2c(O)c(C=Nc3ccc4c(c3)OCO4)c3ccccc3c2=O)n1,-17.9%,
Cc1cc(NS(=O)(=O)c2ccc(NC(=O)COc3c(C)cc(Br)cc3C)cc2)no1,-16.4%,
COc1ccc(CNS(=O)(=O)c2cc3c(cc2Cl)N(C(C)=O)CCO3)cc1,-7.94%,
CC(=O)c1ccc(N2C(=O)C3C(C2=O)C(C(=O)c2ccc(Cl)cc2)N2CCCC32)cc1 (centres undefined),0.472%,
CC1CC=C2C(C#N)=C(N)C(C#N)(C#N)C(c3cccs3)C2C1 (centres undefined),4.26%,
CCCCCCn1c(=O)[nH]c2nc3cc(N)c(C)cc3nc2c1=O,-3.8%,
Nc1cccc2c(O)cc(S(=O)(=O)O)cc12,28.4%,
CCc1ccc(/C=C2/C(=O)N(C)C(=S)N2CC(=O)OC)s1,-11.4%,
CCCNc1c(F)c(F)c2c(C)c3ccccc3nc2c1F,14.3%,
CCCCCCN1C=CC=C/C1=C/C=C(C#N)C#N,39.2%,
N#C/C(=C\C=C\c1ccccc1)c1nc(-c2ccc3c(c2)OCO3)cs1,62.8%,
Cc1cc2nc3c(=O)[nH]c(=O)[nH]c3nc2c([N+](=O)[O-])c1N,-7.93%,
CCCCCCc1cc2cc(C(=O)NC)c(=N)oc2cc1O,-3.42%,

# — PubChem BioAssay AID651599 (National Center for Advancing Translational Sciences (NCATS), 2012)
